# Results from the supplement of paper PMC6555819.
# Assays:
# Experiment in all cases: PBM binding z-score (relative to random genomic background probes); higher = stronger binding; sequences stand for … in GC…GCGATTGACAGCGTAGAATGAAGG
# [1] = test system: FXR:RXRa (NR concentration 270 nM, RXRa partner concentration 90 nM)
# Outline: (§1)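 Ligand-free nuclear receptor dimers were bound for 1 h to custom Agilent 4×180K protein-binding microarrays. Detection used antibodies against each partner (one per run). Binding z-scores rest on regression-normalized fluorescence, with random background probes as the reference.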
# [2] = test system: LXRa:RXRa (NR concentration 270 nM, RXRa partner concentration 90 nM)
# Outline: as §1
# [3] = test system: LXRa homodimer (NR concentration 270 nM)
# Outline: as §1
# [4] = test system: LXRb:RXRa (NR concentration 270 nM, RXRa partner concentration 90 nM)
# Outline: as §1
# [5] = test system: LXRb homodimer (NR concentration 270 nM)
# Outline: as §1
# [6] = test system: PPARa:RXRa (NR concentration 270 nM, RXRa partner concentration 90 nM)
# Outline: as §1
# [7] = test system: PPARg:RXRa (NR concentration 180 nM, RXRa partner concentration 90 nM)
# Outline: as §1
# [8] = test system: PPARg:RXRa 270nM:90nM, anti-RXR (NR concentration 270 nM, RXRa partner concentration 90 nM)
# Outline: as §1
# [9] = test system: PPARg:RXRa 30nM:10nM, anti-RXR (NR concentration 30 nM, RXRa partner concentration 10 nM)
# Outline: as §1
# [10] = test system: PPARg:RXRa 90nM:30nM, anti-RXR (NR concentration 90 nM, RXRa partner concentration 30 nM)
# Outline: as §1
# [11] = test system: PPARg:RXRa DBDmut IVT, anti-RXR (DBD mutation: RXRa K156A/R161A, NR concentration 270 nM, RXRa partner concentration 90 nM)
# Outline: as §1
# [12] = test system: PPARg:RXRa IVT, anti-PPARg (NR concentration 270 nM, RXRa partner concentration 90 nM)
# Outline: as §1
# [13] = test system: PPARg DBDmut:RXRa IVT, anti-PPARg (DBD mutation: PPARg1 K132A/R137A, NR concentration 270 nM, RXRa partner concentration 90 nM)
# Outline: as §1
# [14] = test system: PPARg DBDmut IVT, anti-PPARg (DBD mutation: PPARg1 K132A/R137A, NR concentration 270 nM)
# Outline: as §1
# [15] = test system: PPARg homodimer (NR concentration 180 nM)
# Outline: as §1
# [16] = test system: PXR:RXRa (NR concentration 270 nM, RXRa partner concentration 90 nM)
# Outline: as §1
# [17] = test system: PXR homodimer (NR concentration 270 nM)
# Outline: as §1
# [18] = test system: RARa:RXR (NR concentration 270 nM, RXRa partner concentration 90 nM)
# Outline: as §1
# [19] = test system: RARa homodimer (NR concentration 270 nM)
# Outline: as §1
# [20] = test system: RARb:RXRa (NR concentration 270 nM, RXRa partner concentration 90 nM)
# Outline: as §1
Sequence,PBM binding z-score [1],PBM binding z-score [2],PBM binding z-score [3],PBM binding z-score [4],PBM binding z-score [5],PBM binding z-score [6],PBM binding z-score [7],PBM binding z-score [8],PBM binding z-score [9],PBM binding z-score [10],PBM binding z-score [11],PBM binding z-score [12],PBM binding z-score [13],PBM binding z-score [14],PBM binding z-score [15],PBM binding z-score [16],PBM binding z-score [17],PBM binding z-score [18],PBM binding z-score [19],PBM binding z-score [20]
CCTACTGGGCCAAAGGTCATTGGTTCCAATGCTC,5.06,5.15,4.28,4.94,0.631,6.49,11.6,9.63,10.5,10.3,5.02,6.55,0.0482,-0.387,2.89,5.41,2.21,6.04,0.819,4.51
TGAATGAGGTTATAAGCTCAGGGAACGTTGCAAA,1.24,0.975,-0.535,1.01,-0.391,2.67,0.877,2.07,0.7,1.54,1.28,1.28,0.166,0.543,-0.0591,0.55,-0.553,1.26,-1.17,1.04
CCGGGTAGGTTATGGGGCATTCAGGCAACGGTGA,0.235,0.484,0.0736,0.904,-0.348,1.54,2.18,3.16,0.788,2.58,0.0778,1.73,-0.642,-0.773,0.724,0.144,0.122,0.51,0.0053,1.1
TCTCGGAGGACAGGAAAGGTCAGAGCTCGACATC,2.63,3.06,1.44,2.83,-0.216,3.23,0.566,2.15,2.51,1.96,1.51,0.852,-0.54,-0.498,2.25,3.36,0.759,3.62,0.692,3.9
GCTAGCAGGCCATTTGGGTCACTGAATGACGGGC,-0.0182,-0.185,-0.885,-0.0353,-0.763,1.33,0.576,0.447,-0.489,-0.116,1.8,2.35,-0.118,-0.738,-0.224,0.537,-0.19,0.876,-0.661,1.49
AGTATGAGGTTACCAAAGATCAGGGAAACGCTTG,1.85,5.92,0.237,3.08,0.134,2.76,1.79,1.65,0.652,1.11,1.3,1.52,0.279,0.406,0.714,1.62,0.275,2.21,0.475,2.19
GCTGCTAGGTCAGTTTGGTCAGCTAACGGGTACG,1.08,0.563,-0.212,0.437,0.134,0.943,0.183,0.678,-0.304,0.407,2.93,2,-0.859,-0.221,0.433,0.0587,-0.275,0.504,-0.322,3.1
ATATGTAGGTTATCGGGTCTTTCAGTTTGCGCAT,0.832,1.52,1.05,1.64,1.21,3.2,5.24,4.68,2.04,3.97,7.73,6.72,2.3,2.32,2.02,1.2,1.43,1.07,1.78,1.3
